This is an account of results in PubChem BioAssay (NCATS).

The structures appear in SMILES notation. Results filed as inconclusive are left out. Where a call stands in place of a potency, no number is given. Active and inactive are the calls of the source. Calls follow the shape of the dose curve; as a rule, active = well fitted inhibition curve with a large enough effect; inconclusive = small, poorly fitted or top-dose-only effect; inactive = flat fitted curve, though single readings scatter.
Potency is read from the fitted curve at half-maximal effect.

The test system of this assay is MCC-26. Briefly: qHTS assay to identify novel small-molecules to repurpose for Merkel cell carcinoma treatment (AID 1296009). Also: nearly all actives have a fitted effect of over 60% in size. The following applies: MCC and control cell lines, CellTiter-Glo viability, 72 h; series mostly up to 46 µM. The source says: MCC is a rare and aggressive neuroendocrine skin cancer with limited treatment options. Approximately 80% of MCCs have the Merkel cell polyomavirus (MCPyV) DNA integrated into the host genome (virus-positive: VP-MCC) and viral oncogenes drive oncogenesis. The remaining MCCs are virus-negative (VN-MCC) and are caused by UV mutagenesis. To identify novel treatments for VP-MCC and/or VN-MCC we screened three VP-MCC cell lines (WAGA, MKL-1, MKL-2), three VN-MCC cell lines (MCC-13, MCC-26, UISO), and four immortalized, non-transformed control cell lines (HaCaT, HEK293T, CRL7250, NIH-3T3) against ~2,400 compounds in the NCGC Pharmaceutical Collection (NPC) and ~1,900 compounds in the Mechanism Interrogation PlatE (MiPE). Using cell viability as a readout (CellTiter-Glo assay) we found both overlapping and distinct drugs that can be repurposed for the treatment of VP-MCC and VN-MCC.
A high-throughput screen was conducted in 1536-well white flat bottom plates (Corning) on a Kalypsys robotic system. Cell lines WAGA, MKL-1, MKL-2, MCC-13, MCC-26, UISO, HaCaT, HEK293T, CRL7250, and NIH-3T3 were screened against 2 small molecule annotated drug libraries NPC and MIPE in dose response (8 and 11 pt. respectively) measuring cell viability after 72 hours of incubation. […] A 1,536 pintool (Kalypsys) was used to transfer 23 nL of compound in DMSO to the 1,536-well assay plates. After 72 hr incubation at 37 degree celsius, 2.5 uL of CellTiter-Glo (Promega) was dispensed into each well using a BiorapTR. Plates were incubated at room temperature for 10 min, transferred to a ViewLux (PerkinElmer) and the luminescence was recorded using an exposure time of 2 seconds. Relative luminescence units (RLUs) were normalized to in-plate controls (no cells as a positive (cytotoxicity) control, DMSO as negative control) and the normalized data was processed using NCATS in-house software.
Background: In qHTS, concentration-response curves come from the screen itself.
For `O=C1[C@H](Cc2ccc(O)cc2)N2C(=O)CCN(C(=O)NCc3ccccc3)[C@H]2CN1Cc1cccc2ccccc12`, the Potency entry was “inactive”.

`COc1ccc(CCN2CCN(CCCc3ccccc3)CC2)cc1OC`: the Potency entry is “inactive”.

With `CC(=O)Oc1ccccc1C(=O)O`, the Potency entry was “inactive”.

As to `c1ccc([C@H]2CN3CCSC3=N2)cc1`, the Potency entry was “inactive”.

For the compound `O=C(C=Cc1ccc(/C=C/C(=O)Nc2ccc(C3=NCCN3)cc2)cc1)Nc1ccc(C2=NCCN2)cc1`, the Potency result was “inactive”.

With `CC(c1cc2ccccc2s1)N(O)C(N)=O` (stereo not given), the Potency result was “inactive”.

Consider `CN(C)C(=O)c1ccc(S(=O)(=O)c2ccc(NC(=O)[C@@](C)(O)C(F)(F)F)c(Cl)c2)cc1`, for which the Potency result was “inactive”.

`CCC(C)N(C)C(=O)c1cc2ccccc2c(-c2ccccc2Cl)n1` (stereo not given): the Potency entry is “inactive”.

Regarding `Nc1ccc(S(=O)(=O)Nc2ccnn2-c2ccccc2)cc1`, the Potency entry was “inactive”.

Turning to `O=C1CCCC2=C1C(c1[nH]ncc1Cl)N=C(Nc1nc3ccccc3o1)N2` (stereo not given), the Potency result is “inactive”.

As to `Cc1ccc(N(CC2=NCCN2)c2cccc(O)c2)cc1`, the Potency result is “inactive”.

As to `COc1cc2c(cc1OC)CN(CCc1ccc(NC(=O)c3cccc4c(=O)c5cccc(OC)c5[nH]c34)cc1)CC2`, the Potency result was “inactive”.

As to `OC(CN1CCC(Cc2ccc(F)cc2)CC1)c1ccc(Cl)cc1` (stereo not given), the Potency entry is “inactive”.

As for `NC(=O)c1ccc(I)c([N+](=O)[O-])c1`, the Potency entry was “inactive”.

On to `CC(=O)NC(C)c1ccc(Oc2ccc(OC(C)C)cc2)cc1` (stereo not given), for which the Potency entry is “inactive”.

`CCCS(=O)(=O)Nc1ccc(F)c(C(=O)c2c[nH]c3ncc(Cl)cc23)c1F`: the Potency entry was “inactive”.

For the compound `Cc1[nH]c(=O)c(C#N)cc1-c1ccncc1`, the Potency entry is “inactive”.

With `Cc1cnc(NC(=O)C2=C(O)c3ccccc3S(=O)(=O)N2C)s1`, the Potency result was “inactive”.

Regarding `CCOC(=O)N[C@@H]1CC[C@@H]2[C@@H](C1)C[C@H]1C(=O)O[C@H](C)[C@H]1[C@@H]2C=Cc1ccc(-c2cccc(F)c2)cn1`, the Potency entry was “inactive”.

`O=C(O)[C@@H](c1ccc(OCc2ccc3ccccc3n2)cc1)C1CCCC1`: the Potency result was “inactive”.

Regarding `CCc1cncnc1N1CCN(Cc2nc3ccc(C(F)(F)F)cc3[nH]2)CC1`, the Potency result is “inactive”.

Consider `CCCc1nc2c(C)cc(-c3nc4ccccc4n3C)cc2n1Cc1ccc(-c2ccccc2C(=O)O)cc1`, for which the Potency entry is “inactive”.

On to `COc1ccc(C2=N[C@H](c3ccc(Cl)cc3)[C@H](c3ccc(Cl)cc3)N2C(=O)N2CCNC(=O)C2)c(OC(C)C)c1`, for which the Potency entry was “inactive”.

On to `CC(C)(C)OC(=O)CN(Cc1ccc(Cl)cc1)Cc1ccc([N+](=O)[O-])s1`, for which the Potency result was “inactive”.

For the compound `Clc1ccc(Nc2nnc(Cc3ccncc3)c3ccccc23)cc1`, the Potency entry is “inactive”.

Turning to `CCCC(CCC)C(=O)O`, the Potency result was “inactive”.

Take `Cc1ccnc(NS(=O)(=O)c2ccc(NC(=O)Nc3ccc(S(=O)(=O)Nc4nccc(C)n4)cc3)cc2)n1`: the Potency entry is “inactive”.

With `CCCS(=O)(=O)Nc1ccc(F)c(C(=O)c2c[nH]c3ncc(-c4ccc(Cl)cc4)cc23)c1F`, the Potency entry was “inactive”.

On to `Cc1ccccc1C(OCCN(C)C)c1ccccc1` (stereo not given), for which the Potency entry was “inactive”.

On to `Cc1c(CN2CCN(C(=O)C(C)C)CC2)sc2c(N3CCOCC3)nc(-c3cnc(N)nc3)nc12`, for which the Potency was 662 nM (active).

Regarding `Cc1cc(Nc2nc(N[C@@H](C)c3ncc(F)cn3)ncc2Cl)n[nH]1`, the Potency result was “inactive”.

For `NNCCc1ccccc1`, the Potency result was “inactive”.

For `CS(=O)(=O)c1cccc(CNc2nc(Nc3ccc4c(c3)CCC(=O)N4)ncc2C(F)(F)F)c1`, the Potency entry was “inactive”.

Turning to `CCN(c1ccccc1)c1cc(NC)[n+](C)c(C)n1`, the Potency entry is “inactive”.

Consider `CC[C@H](Nc1ncnc2nc[nH]c12)c1nc2cccc(F)c2c(=O)n1-c1ccccc1`, for which the Potency result was “inactive”.

Consider `COc1ccc(-c2oc3cc(OC)ccc3c2C(=O)c2ccc(C#N)cc2)cc1`, for which the Potency entry was “inactive”.

Consider `OCCC#Cc1nc(-c2ccc(F)cc2)c(-c2ccncc2)n1CCCc1ccccc1`, for which the Potency entry was “inactive”.

For the compound `CC[C@@H](C)[C@H](NC(=O)[C@H](CC1CCCCC1)NC(=O)c1ccno1)C(=O)N1CCC2(CCc3ccccc32)CC1`, the Potency entry is “inactive”.

In the case of `CCn1c(-c2nonc2N)nc2cnc(Oc3cccc(NC(=O)c4ccc(OCCN5CCOCC5)cc4)c3)cc21`, the Potency entry was “inactive”.

For `COc1ccc2c3n(c(=NC(=O)c4cccnc4)nc2c1OC)CCN3`, the Potency entry was “inactive”.
